Bioassay records as filed in PubChem BioAssay.
Pf Dd2 inh: qHTS Primary assay for Inhibitors of Plasmodium falciparum Dd2 growth in vitro; Potency, µM (series often up to 28.9 µM), for inactives: at the highest dose activity, negative = inhibition, most hits filed as inhibitors; AID 1347417, 2020; hit rate 4.3% among 120,000; P. falciparum Dd2 growth, SYBR Green, 72 h; active = well fitted inhibition curve with a large enough effect;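 also: plate controls were DMSO vehicle for no effect and reference drug for full effect; nearly all actives have a fitted effect of over 65% in size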
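Readout: SYBR Green fluorescence, 485 nm excitation, 535 nm emission, after ~16 h lysis at 37C. Before that, Dd2-infected red cells (2.5% hematocrit) grew 72 h with compound, 29 uM top final concentration.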
The depositor's hits bear a star; [ ] = another dose, or the depositor's remark. This is one part of a sample in which hits are shown more often than they occur. Potency is read from the fitted curve at half-maximal effect.

What do the screens show for `COCCN1CCCCCC(O)c2cc(C(=O)NCCc3ccncc3)ccc21` (stereo unspecified)?
Pf Dd2 inh: -3.0%

What do the screens show for `CC/C=C\CCc1c(-c2ccccc2)ncn1CCN1CCN(C)CC1`?
Pf Dd2 inh: 4.47µM*

What do the screens show for `Cc1cccc(NC(=O)N2CCC(CCNC(=O)c3cnccn3)CC2)c1`?
Pf Dd2 inh: -12.9%

What do the screens show for `CC(C)(C)C(=O)Nc1nc2c(s1)C[C@@H]1[C@](C)(CO)[C@H](O)CC[C@@]1(C)[C@@H]2CC(=O)Nc1cccc(O)c1`?
Pf Dd2 inh: 8.91µM*

What do the screens show for `O=C(O)c1ccc(CN2CC[C@@H](c3ccc4c(c3)OCO4)[C@H](O)C2)cc1`?
Pf Dd2 inh: -13.4%

How did COCCN1C(=O)c2ccccc2C(C(=O)Nc2ccc3c(c2)OCCO3)C12CCCC2 (stereo unspecified) do in these assays?
Pf Dd2 inh: -23.0%

Results for Cc1ccc(CN2CCn3nnc(CCC(=O)NCc4ccccc4)c3C2)o1 ?
Pf Dd2 inh: -15.6%

Results for CCOc1cc2c(cc1OCC)C(CC(=O)OC)N(C(=O)Nc1cc(C)cc(C)c1)CC2 (stereo unspecified) ?
Pf Dd2 inh: 20.4%

Results for CCN(C)Cc1nc(C2CCOCC2)nn1CC1COCCO1 (stereo unspecified) ?
Pf Dd2 inh: -8.8%

How did Cc1ccc(S(=O)(=O)Nc2ccc(C)n(CC(=O)O)c2=O)cc1 do in these assays?
Pf Dd2 inh: 18.5%

What do the screens show for `Cc1ccc(-c2cn3c(n2)N(C(=O)Cn2ccnc2C)CCC3)cc1`?
Pf Dd2 inh: 10µM*

What do the screens show for `Cc1ccsc1CN1CCCCCCNC(=O)[C@@H]2CCC[C@@H]21`?
Pf Dd2 inh: 8.91µM*

What do the screens show for `O=C1CC(c2ccccc2)N(C(=O)C2CCCC2)CCCCCCN1` (stereo unspecified)?
Pf Dd2 inh: -7.6%

What do the screens show for `O=C(c1ccc2c(c1)N(Cc1ccc(F)cc1)C(=O)c1ccccc1S2(=O)=O)N1CCN(Cc2ccccc2)CC1`?
Pf Dd2 inh: inactive

Results for COc1ccc(C2(C(=O)N3CCC(CC(=O)NC4CC4)C3)CC2)cc1 (stereo unspecified) ?
Pf Dd2 inh: 26.4%

How did COc1ccc(C(=O)c2oc3ccccc3c2NC(=O)c2ccc(F)cc2)cc1 do in these assays?
Pf Dd2 inh: 33.8%[5.79 µM]

What do the screens show for `Cc1nc(-c2c3n(c(=O)n(CC(=O)Nc4ccc(C)c(F)c4)c2=O)CCCCC3)no1`?
Pf Dd2 inh: 14.0%

What do the screens show for `O=C(N[C@H]1CCN2C(=O)c3cc(-c4ccc5c(c4)OCO5)ccc3NC(=O)[C@H]12)c1cccc(F)c1`?
Pf Dd2 inh: inactive

How did COC(=O)C(=O)N1CC[C@@H]2[C@H]1C(=O)N(C(C)C)C(=O)N2Cc1cccc(F)c1 do in these assays?
Pf Dd2 inh: 15.5%[44.1 µM]

What do the screens show for `O=C(CN1CC2CC(C1)[C@H]1CCCC(=O)N1C2)NCc1ccc(F)cc1` (stereo partly specified)?
Pf Dd2 inh: -1.7%

How did c1cc2c(cc1OC1CNC1)OCO2 do in these assays?
Pf Dd2 inh: -1.7%[44.1 µM]

How did CCOC(=O)c1c(NC(=O)c2ccccc2C)sc2c1CCCC2 do in these assays?
Pf Dd2 inh: 1.6%

What do the screens show for `Cc1cc(C)n(CC(=O)NCC2(C)CCOCC2)n1`?
Pf Dd2 inh: -23.3%

Results for Cc1ccc(-n2nc(C)c3c(C)c(CCC(=O)NCc4ccccc4Cl)c(C)nc32)cc1 ?
Pf Dd2 inh: 5.62µM*

Results for CCc1noc(-c2cn(C3CCN(C(=O)c4cccs4)CC3)nn2)n1 ?
Pf Dd2 inh: inactive

Results for CNc1ccc(C)cc1C(=O)NC(C(=O)O)c1c(C)n[nH]c1C (stereo unspecified) ?
Pf Dd2 inh: 25.6%

Results for O=C(C1CCCC1)N1CCN(c2cc(-c3ccccc3)[nH]n2)CC1 ?
Pf Dd2 inh: inactive

Results for COCCN(CCOC)CC[C@@H]1CC[C@H](O)[C@@H](C(=O)Nc2ccccc2)O1 ?
Pf Dd2 inh: 15.8µM*

Results for COc1ccc(-c2noc(CN(C)CCOc3ccc(C)cc3)n2)c(OC)c1OC ?
Pf Dd2 inh: -3.4%

Results for CNc1nc(N2C[C@H]3CN(CCOC)C[C@@]3(C(=O)O)C2)ncc1F ?
Pf Dd2 inh: -1.4%

What do the screens show for `CCOCc1nc(C2CCCN(C(=O)c3ccccn3)C2)no1` (stereo unspecified)?
Pf Dd2 inh: 57.2%

How did Cc1cnc(C(=O)N2CCC3(CC2)CC(N(Cc2ccc(F)cc2)C2CC2)CCO3)cn1 (stereo unspecified) do in these assays?
Pf Dd2 inh: -6.0%

Results for CCNC(=O)N1C[C@H]2OC(=O)N(Cc3ccc(OC)c(OC)c3)[C@H]2C1 ?
Pf Dd2 inh: 3.2%

What do the screens show for `COCCN1C(=O)CS(=O)(=O)C12CCN(C(=O)C1CC1)CC2`?
Pf Dd2 inh: 6.6%

How did O=C(c1cccnc1)N1CCC(Oc2cccnc2)C1 (stereo unspecified) do in these assays?
Pf Dd2 inh: 35.5%

Results for Cc1ccccc1Cn1c2ccccc2c2cnn(CC(=O)NCc3cccc(Cl)c3)c(=O)c21 ?
Pf Dd2 inh: -5.1%

What do the screens show for `CCOc1ccc(CN2C(=O)c3ccccc3Sc3ccc(C(=O)OC)cc32)cc1`?
Pf Dd2 inh: 15.9%

Results for O=C(N[C@H]1CCOC[C@H]1C1CCOCC1)c1ccc2c(c1)ncn2CCO ?
Pf Dd2 inh: -20.7%

What do the screens show for `c1ccc(CNc2nc3ccccc3c3nc(-c4ccccc4)nn23)cc1`?
Pf Dd2 inh: 8.91µM*

What do the screens show for `CN(C)c1nc2c(c(=O)[nH]1)CCN(Cc1ccc(Br)cc1)CC2`?
Pf Dd2 inh: 2µM*

Results for CN1CC(=O)N(c2ccc(Cl)cc2)Cc2c1ncnc2N1CCC(Cc2ccccc2)CC1 ?
Pf Dd2 inh: 12.6µM*

Results for O=C1Nc2ccccc2CC12CN(Cc1ccc(F)cc1)C2 ?
Pf Dd2 inh: -29.1%[44.1 µM]

What do the screens show for `Cc1ccccc1CNC[C@H]1O[C@@H]2C[C@@H](CC(=O)N3CCOCC3)O[C@@H]2[C@@H]1O`?
Pf Dd2 inh: -10.0%[44.1 µM]

Results for CCN(CC)C(=O)[C@@H](C)C1CC[C@@]2(C)Cc3sc(Nc4c(Cl)cccc4Cl)nc3[C@@H](C)[C@@H]2[C@H]1O (stereo partly specified) ?
Pf Dd2 inh: 12.6µM*

Results for CCOc1ccc(CCNC(=O)Cn2cccc2-c2nc(-c3ccccc3)no2)cc1OCC ?
Pf Dd2 inh: 3.1%

Results for Cc1nc(C)c(C)c(N2CCC(Oc3ccc4ccccc4c3)(C(=O)O)CC2)n1 ?
Pf Dd2 inh: -10.3%

How did COc1ccc(-c2cc(N3CCCC(NC(=O)c4cc(Cl)ccc4F)C3)n[nH]2)cc1 (stereo unspecified) do in these assays?
Pf Dd2 inh: inactive

What do the screens show for `CCc1nc2c(c(-c3ccc(Cl)cc3)n1)CCN(Cc1ccc(C(F)(F)F)cc1)CC2`?
Pf Dd2 inh: inactive

Results for CS(=O)(=O)N1CC2(CCN(C(=O)CCC(=O)O)CC2)Cc2ccccc21 ?
Pf Dd2 inh: 14.5%

What do the screens show for `COc1ccc(OCc2nnc(C(=O)N3CCC[C@@H]3c3nc4ccccc4[nH]3)n2-c2ccccc2)cc1`?
Pf Dd2 inh: inactive
